JMJD2A Tudor inh = JMJD2A Tudor domain (human) inhibition | O75164 | actives 4.4% (n = 390,000) | Potency, µM (top dose mostly 114 µM), for the others: top-dose activity change, negative = inhibition, most hits filed as inhibitors | AlphaScreen JMJD2A-Tudor / H3K4me3 peptide binding; note: % is set by controls: 0 for no effect and ±100 for the full control effect; nearly all actives have a fitted effect of over 50% in size
G9a inh = G9a (human) methyltransferase inhibition; Q96KQ7; G9a H3K9 monomethylation, AlphaScreen, 2 h; Potency, µM (series often up to 102 µM), for inactives: at the top dose activity, negative = inhibition, actives largely listed as inhibitors; actives 8.8% (n = 350,000); AID 504332; note: % is set by controls: 0 for no effect and ±100 for the full control effect; nearly all actives have a fitted effect of over 75% in size
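AlphaScreen read-out: biotin-H3K9 peptide (500 nM) methylation by 20 nM enzyme with 20 uM SAM, 2 h at room temperature after 15 min compound preincubation; anti-monomethyl H3K9 antibody plus donor/acceptor beads, 10 min dark.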
BAZ2B inh = inhibitors of human BAZ2B bromodomain | Q9UIF8 | AlphaScreen BAZ2B-H3K14Ac peptide displacement | Potency, µM (doses to about 114 µM), for inactives: top-dose activity change, negative = inhibition, most hits filed as inhibitors | actives 4.4% (n = 360,000) | AID 504333; note: % is set by controls: 0 for no effect and ±100 for the full control effect; nearly all actives have a fitted effect of over 60% in size
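Compounds, titrated to a top concentration of 110 uM, were incubated 30 min at room temperature with preformed BAZ2B/acetyl-K14 H3 peptide complex (50 nM each). Proximity signal was measured by AlphaScreen after 20 min with beads.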
HP1b binding inh = HP1-beta chromodomain-methylated histone interaction inhibition; Potency, µM (doses to about 114 µM), for inactives: at the highest dose activity change, negative = inhibition, most hits filed as inhibitors; AlphaScreen HP1-beta / biotin-H3K9me3 peptide binding; AID 540317; actives 0.56% (n = 390,000); note: nearly all actives have a fitted effect of over 70% in size
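AlphaScreen: HP1-beta (50 nM) preformed 30 min with biotin-H3(1-18)K9me3 peptide (50 nM) in PBS pH 7.4, 0.01% Tween-20. Compound added for 30 min at RT, then streptavidin donor/nickel chelate acceptor beads (10 ug/mL) for 30 min.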
L3MBTL1 inh = L3MBTL1 (human) inhibition | AlphaScreen L3MBTL1–H3K9me1 peptide binding | actives 0.66% (n = 230,000) | AID 485360 | Potency, µM (titrated, usually from 57.1 µM), for inactives: at the highest dose activity, negative = inhibition, most hits filed as inhibitors; note: % is set by controls: 0 for no effect and ±100 for the full control effect; nearly all actives have a fitted effect of over 60% in size
Target sequence (Q9Y468 whole entry, looked up): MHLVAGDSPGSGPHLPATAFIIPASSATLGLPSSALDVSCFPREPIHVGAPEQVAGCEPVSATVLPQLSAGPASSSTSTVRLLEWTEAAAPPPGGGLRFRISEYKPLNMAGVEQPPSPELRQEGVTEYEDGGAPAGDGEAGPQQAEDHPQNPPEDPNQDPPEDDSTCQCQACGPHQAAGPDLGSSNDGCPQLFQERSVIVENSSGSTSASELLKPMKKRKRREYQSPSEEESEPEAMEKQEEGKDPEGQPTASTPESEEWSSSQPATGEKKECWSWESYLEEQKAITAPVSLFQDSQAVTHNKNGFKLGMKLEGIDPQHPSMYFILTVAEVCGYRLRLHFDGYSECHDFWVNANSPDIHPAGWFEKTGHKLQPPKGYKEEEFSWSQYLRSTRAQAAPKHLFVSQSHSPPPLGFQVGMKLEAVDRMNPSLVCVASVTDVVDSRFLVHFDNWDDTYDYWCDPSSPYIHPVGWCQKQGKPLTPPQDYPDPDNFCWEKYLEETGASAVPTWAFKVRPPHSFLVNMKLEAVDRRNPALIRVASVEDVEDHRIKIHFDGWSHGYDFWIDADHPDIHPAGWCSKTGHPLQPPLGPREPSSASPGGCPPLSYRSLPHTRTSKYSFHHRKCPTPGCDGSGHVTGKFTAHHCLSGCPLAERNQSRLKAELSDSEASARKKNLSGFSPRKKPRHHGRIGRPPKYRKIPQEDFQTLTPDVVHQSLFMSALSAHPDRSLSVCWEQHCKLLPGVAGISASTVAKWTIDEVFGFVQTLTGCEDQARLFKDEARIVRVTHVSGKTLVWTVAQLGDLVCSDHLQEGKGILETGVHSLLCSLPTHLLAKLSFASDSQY
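Read-out is AlphaScreen signal from streptavidin donor and nickel chelate acceptor beads (10 ug/mL final each) bridging L3MBTL1 (50 nM) and biotinylated K9-monomethylated H3(1-15) peptide (75 nM), after 30 min compound exposure at room temperature.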
Active calls of the source: *; ? = inconclusive; / = no result given; ! = a repeat was not active; [ ] = remark or other dose. Most compounds without a hit are left out; they make up all but 11% or so of the library. Calls come from the whole dose curve; as a rule, active = well fitted inhibition curve with a large enough effect; inconclusive = small, poorly fitted or top-dose-only effect; inactive = no such curve, though single readings can be large or run the other way. Potency is the fitted concentration of half-maximal effect.

SMILES | JMJD2A Tudor inh | G9a inh | BAZ2B inh | HP1b binding inh | L3MBTL1 inh
BrC(=C\c1ccccc1)/C=N/Nc1ccc2nncn2n1 | ? | / | 44.7µM* | -27.8% | /
CCCN(CCC)CCNC(=O)c1cc2c(=O)n(C)c3ccccc3c2n1C | 35.5µM* | ? | -0.8% | 14.3% | 7.0%
C=CCOc1c(Br)cc(/C=N/Nc2ccc(C(=O)O)cc2)cc1OCC | -26.6%[57.1 µM] | 3.16µM* | -5.3% | 2.0% | -4.6%
Cc1ccc(-c2nc(SC(C)C(=O)N3CCCC3)n[nH]2)cc1 (stereo not given) | -16.4% | ? | -1.8% | 10.7% | 12.7%
COc1ccc(NC(=O)Cn2nnc(C(=O)NCc3ccc4c(c3)OCO4)c2N)c(OC)c1 | 28.2µM* | 7.2%[59 µM] | -4.2% | 10.8% | /
COc1ccc(-c2csc(NC(=S)NC(=O)/C=C/c3ccco3)n2)cc1OC | -34.9% | -1.6%[59 µM] | -6.1% | 7.2% | -5.1%
O=C1CCCC2=C1C1(CCCC1)N=C(Nc1nc3cc(Cl)ccc3o1)N2 | -20.6% | / | / | / | /
O=C(O)c1cc(S(=O)(=O)Nc2ccc(N3CCCCC3)cc2)ccc1Cl | -29.6% | -18.3%[59 µM] | -31.9% | 10.0% | /
COc1cc2c(cc1OC)n(CC(=O)NC1CCCCCC1)n1c(C)cc(=O)nc21 | 50.1µM* | 23.2% | -14.3% | -13.7% | /
Cc1ccc(C2C(C(=O)c3cc4ccccc4o3)=C(O)C(=O)N2CCN2CCOCC2)cc1 (stereo not given) | ? | 39.8µM* | -28.5% | 4.5%[57 µM] | /
CCCCN(CCCC)C(=S)N/N=C/c1c(C)[nH]n(-c2ccccc2)c1=O | 79.4µM* | ? | 10µM* | 3.4% | -7.8%
O=C(CSc1ccccn1)N1CCN(c2ccccc2)CC1 | -15.7% | ? | 8.2% | 2.6% | -11.7%
CCC(c1nnnn1Cc1ccc2c(c1)OCO2)N1CCN(c2ccc(OC)cc2)CC1 (stereo not given) | ? | 39.8µM* | 31.6µM* | -42.0% | -28.0%
COc1cccc(-n2c(COc3ccccc3C)nnc2SCC(=O)O)c1 | -11.9% | 44.7µM* | -5.0% | 23.7% | 0.1%
CN(C)CCNc1nc2sc3c(c2c(=O)n1Cc1ccccc1)CCCCC3 | 50.1µM* | ? | 35.5µM* | -38.5% | /
Cc1ccc2c(c1)c(=O)c(C(=O)c1ccncc1)cn2CC(=O)Nc1ccccc1Cl | -24.6% | -4.4%[59 µM] | -14.2% | 5.4%[57 µM] | /
CCc1nc(SCc2ccc(OCC(C)C)cc2)n[nH]1 | -2.8% | 15.9% | ? | 62.4% | -3.9%
CC(=O)N1C(=O)/C(=C2\SC(=S)N(c3c(C)n(C)n(-c4ccccc4)c3=O)C2=O)c2ccccc21 | -20.1% | 3.98µM* | -34.2% | ? | 3.9%
CCc1c(-c2n[nH]c(=S)n2Cc2ccccc2)csc1C | ? | 2µM* | -35.5% | 3.8% | -8.6%
Cc1ccc(Cl)cc1NC(=O)c1cnn2c(C(F)F)cc(-c3ccccc3)nc12 | -16.8% | 0.2%[59 µM] | -10.4% | 46.1% | /
O=C(CN1C(=O)S/C(=C\C=C\c2ccccc2)C1=O)N1CCCCC1 | -8.3% | ? | -20.0% | 33.3% | /
CC(C)(C)NC(=O)C[C@H]1C[C@H](C(=O)N2CCCCC2)[C@@]2(C)c3[nH]c4cc(-c5ccco5)ccc4c3CCN2C1=O | 50.1µM* | / | / | -22.7% | -0.7%
COc1ccc(CNC(=O)COC(=O)C2CC2C)cc1OC (stereo not given) | -7.6% | 14.1µM* | 7.9% | 22.8% | 2.0%
Cc1cccc(CCNC(=O)C2CCC(CNS(=O)(=O)c3c(C)cc(C)cc3C)CC2)c1 (stereo not given) | -6.4% | -2.3%[59 µM] | 6.4% | 11.9% | /
Nc1nc(NC(=O)Cc2ccccc2)nn1-c1ccccc1 | ? | 0.0%[12.7 µM] | 31.6µM* | 59.9% | -18.0%
SMILES | JMJD2A Tudor inh | G9a inh | BAZ2B inh | HP1b binding inh | L3MBTL1 inh
O=NC1=C(c2c(O)[nH]c3ccccc23)CCCC1 | -15.2% | ? | -6.3% | 11.8% | /
CN(C)c1ncc2nc(-c3ccc(Cl)cc3)c(=O)n(C)c2n1 | / | 8.9%[0.501 µM] | / | / | /
Clc1ccc(C(CCN2CCCC2)Cc2ccccc2)cc1 (stereo not given) | 3.98µM* | 10µM* | 50.1µM* | ? | /
Cc1ccc(CSc2nnc(SCC(=O)N/N=C/c3c[nH]c4ccccc34)s2)cc1 | ? | ? | 20µM* | -1.7% | /
Cn1c(CSCc2ccc(Cl)c(Cl)c2)n[nH]c1=S | 89.1µM* | ? | -8.2% | -6.5% | -0.4%
CC1CCc2ccccc2N1C(=O)c1cccs1 (stereo not given) | 56.2µM* | 25.7%[59 µM] | 6.6% | ? | /
CCN(CC)C(=O)c1[nH]cnc1C(=O)Nc1ccc(OC)cc1 | -9.4% | -0.9%[59 µM] | -37.6% | 18.4% | /
NC(=O)C[n+]1cccc2ccccc21 | 22.4µM* | ? | -11.8% | 17.2% | 0.8%
O=S(=O)(Nc1ccc(-c2ccc(N3CCCC3)nn2)cc1)c1cc(F)ccc1F | -15.0% | -5.6%[59 µM] | -5.9% | 18.9%[57 µM] | /
Cc1cccc(C(=O)Nc2cc3c(cc2N2CCCCC2)n(C)c(=O)c(=O)n3C)c1 | 1.7% | 3.7%[59 µM] | -0.3% | 30.5% | /
Cc1cc(/C=C2/C(=N)N3C(c4ccccc4)=CSC3=NC2=O)c(C)n1-c1ccccc1 | -12.6% | 50.1µM* | 4.4% | 34.6% | -25.3%
CCCSC1=C(C#N)C(c2cccs2)CC(=O)N1 (stereo not given) | -9.7% | ? | -21.0% | -13.4% | -3.3%
CCOC(=O)c1ccccc1S(=O)(=O)N1CCN(c2nc(-c3cccs3)nc3ccccc23)CC1 | ? | / | / | 21.1% | /
Cc1ccc(S(=O)(=O)CCN2CCC(n3cccc3)CC2)cc1 | -26.9% | / | 39.8µM* | -11.5% | -22.1%
Fc1ccc(-c2ccc(/C=N\n3cnnc3)o2)cc1Cl | -17.8% | 1.9%[59 µM] | -29.9% | 28.1% | -0.2%
Cc1[nH]n(-c2ccccc2)c(=O)c1Sc1ccc(Cl)cc1 | -20.5% | ? | -32.9% | 14.0% | -9.4%
Cc1ccc(S(=O)(=O)c2nc(-c3ccc(F)cc3)oc2SCC(N)=O)cc1 | -9.4% | 12.6µM* | 0.4% | 34.5% | -4.8%
CCc1ccccc1NC(=O)Cn1nnc(-c2nc(-c3ccncc3)no2)c1N | -1.0% | 7.08µM* | -13.2% | 30.9% | /
COc1ccc(-c2nc(O)c3cnccn23)cc1 | -14.2% | ? | -22.3% | 16.8% | 9.9%
CCOc1ccc(-n2c(CCC(=O)O)ccc2-c2ccc(Br)cc2)cc1 | ? | 10µM* | 39.8µM* | ? | /
O=C(Nc1cccnc1)C1(F)C(F)(F)C(F)(F)C(F)(F)C(F)(F)C1(F)F | 79.4µM* | 50.1µM* | -31.2% | 14.4% | 7.3%
CCOc1ccc(C(c2c(O)cc(C)n(CCOC)c2=O)N2CCN(c3ccccc3)CC2)cc1 (stereo not given) | ? | ? | 1.4% | 10.9%[57 µM] | /
CN(C)C1=NCCN1CCCCc1ccccc1 | -20.6% | 12.7%[2.33 µM] | 13.4% | 25.4% | -1.5%
NNCCc1ccccc1 | 79.4µM* | 18.9µM*! | -17.4% | 20.2% | 4.6%
CCOc1ccc(CN(CCc2ccc3c(c2)OCO3)Cc2cc(OC)c(OC)cc2OC)cc1 | 8.91µM* | 2.82µM* | 28.2µM* | 11.2µM* | /
Cc1cc(C)c2c(=O)nc(SCc3ccccc3C)n(C3CC3)c2n1 | -8.8% | -3.9%[59 µM] | -1.6% | 29.5%[57 µM] | /
C=C(C)C(=O)Nc1cccc(C2=NOC3(C2)C[C@@H](C(N)=O)N(C(=O)/C=C/CC)C3)c1 (stereo not given in full) | 10µM* | ? | 7.08µM* | 10µM* | /

High-throughput results from PubChem.
